# About 13,000 (27%) of roughly 48,000 compounds showed an effect of 50% or more. The list shows a part of the results.
# Tested on: Wolbachia pipientis
# Experiment: Anti-Wolbachia Cell-Based Screen
# Assay type: functional
# Parameters: scale not given: in the data most compounds retested in dose-response had high values
# Conditions: 5 µM
row,Structure (SMILES),Percent Effect [%]
1,c1cnnc(N2CCCC2CNCc2cccs2)c1 (stereo not given),108.7
2,CS(=O)(=O)N1CC2(CCN(CC3CC3)C2)Cc2ccccc21 (stereo not given),119.1
3,Cc1nc([C@@H]2C[C@H]3CN(Cc4scnc4C)C[C@H]3O2)no1,-8.778
4,COCc1c(Br)cccc1NC(=O)CC(F)(F)F,-8.675
5,COc1ccc(Nc2ccc(C#N)cn2)cc1N1CCCC1=O,-10.87
6,COc1ccc(-c2noc(CN3CCOCC3C)n2)cc1OC (stereo not given),-3.831
7,Cc1ccc(CN2CCOC3(COCCN(C(C)C)C3)C2)s1.O=C(O)C(F)(F)F.O=C(O)C(F)(F)F (stereo not given),-2.418
8,Cc1nc2c(c(N3CCN(c4ncccc4C(N)=O)CC3)n1)CCNC2,-20.98
9,O=S(=O)(NCc1ccccc1)NCc1nc(-c2ccncc2)n[nH]1,-34.55
10,Cc1nccn1CCCN1CCC2(CCC(=O)N(CC3CC3)C2)CC1,94.75
11,CC(C)Nc1ncccc1C(=O)NCc1ncc[nH]1,7.716
12,COCCn1cc2c(n1)C(CNCc1ccco1)OCC2.O=C(O)C(F)(F)F.O=C(O)C(F)(F)F (stereo not given),3.436
13,CC1Oc2ccc(S(=O)(=O)NCCCn3ccnc3)cc2NC1=O (stereo not given),-3.003
14,CCOCCC(=O)NC(Cc1ccc(C)cc1)c1ccccn1 (stereo not given),30.55
15,Cc1cccc(CN2CCCC3(Cc4ccccc4CNC3=O)C2)n1 (stereo not given),122.4
16,COCCN1CCC(NCc2ccc(C#N)cc2)C1 (stereo not given),-5.015
17,O=C(O)C(F)(F)F.O=C(O)C(F)(F)F.c1csc(CN2CCC3(CC2)CCN(CC2CC2)CC3)n1,12.33
18,Cn1cc(N2CCC(NC(=O)c3ccccc3F)C2=O)cn1 (stereo not given),1.627
19,CCN1CCOCC12CCN(c1nccs1)CC2.O=C(O)C(F)(F)F,-65.58
20,O=C(O)C(F)(F)F.O=C([C@@H]1CC[C@@H]2[C@@H](CCN2Cc2cccs2)O1)N1CCCCO1,-2.602
21,CC(C)N1CCc2c(c(COc3cccnc3)nn2CC2CC2)C1.O=C(O)C(F)(F)F.O=C(O)C(F)(F)F.O=C(O)C(F)(F)F,-5.827
22,COCC(O)CN1CC(C)(C)CN(C(=O)CCc2ccccc2)CC1=O (stereo not given),110.7

row,Structure (SMILES),Percent Effect [%]
1,Cc1c(C(C)NC(=O)Nc2ccc(F)cc2F)cnn1C (stereo not given),-7.694
2,CN(CCNC(=O)N1CCN(Cc2ccon2)CC1)c1ccccc1,-8.314
3,CCCOc1ccc(C(=O)N2CC[C@H]3CC[C@@H](C2)N3)cc1Cl,-21.75
4,Cc1cccc(C(C(=O)N2CC(c3ccncc3)C2)N(C)C)c1 (stereo not given),-5.316
5,Cc1nn(C)c(C)c1CN(C)C1CCN(c2ncnc3[nH]cnc23)CC1,0.8279
6,O=C(CCCN1CCCCC1)N1CCN(C(=O)c2ccc[nH]2)CC1,1.236
7,CS(=O)(=O)N1CCC2(CC1)CC(CC(=O)NC1CC1)c1ccccc12 (stereo not given),17.75
8,NC(=O)COCCNC(=O)Nc1sc2ccccc2c1Cl,6.222
9,COCCOc1ccccc1C(=O)Nc1c(C)cnn1CC1CC1,0.1744
10,Cc1nc(CN2CCCC(NCc3ccc(Cl)s3)C2)no1 (stereo not given),105.2
11,COC(=O)CN(C(=O)c1ccco1)c1cccc(F)c1,6.947
12,CCc1nc(C)c(C(C)N(C)CCc2ccccn2)s1 (stereo not given),10.86
13,CN1CCC2(CC1)CC(NC(=O)c1csnn1)c1ccccc1O2.O=C(O)C(F)(F)F (stereo not given),-8.669
14,Cc1ccc(CNC(=O)CCSCc2csc(C)n2)cn1,-0.6284
15,Cc1cc(CN2CCN(C(=O)C3(C#N)CCCCC3)CC2)on1,-1.898
16,COc1ccc(-n2cnc(Cl)c2CO)cc1,99.78
17,Cc1ccc(CN2CCC3(CCC(=O)N3CC(=O)N(C)C)CC2)s1.O=C(O)C(F)(F)F,113.5
18,Cc1cnn(C2CN(CC(=O)NCC3(c4ccccc4)CCC3)C2)c1,-4.16
19,O=C(C[S+]([O-])C1CCCC1)NCCOc1cccc(Cl)c1 (stereo not given),-1.497
20,CN(Cc1nc(N)c2ccccc2n1)C1CCCN(c2cccnn2)C1 (stereo not given),10.49
21,Cc1cc(Nc2cnccn2)cc(C2CCCNC2)n1 (stereo not given),90.08
22,CCOc1cc(C(=O)N2CCCC(c3noc(C)n3)C2)ccc1OC (stereo not given),123.2

row,Structure (SMILES),Percent Effect [%]
1,c1cc(-c2c[nH]c([C@@H]3COCCN3C3CCOCC3)n2)ccn1,-2.86
2,CC(C)c1nn(C)c(N(C)C)c1CNC1CCN(CC2CC2)CC1,-26.39
3,Cc1cnn(CCNC(C)C(=O)NCCc2cccs2)c1 (stereo not given),5.747
4,O=C([C@H]1CCCO1)N1CCC2(CC1)Cc1ccccc1CNC2=O,-31.67
5,Cc1cccnc1CN1CCN(C[C@]2(O)CCCN3CCCC[C@@H]32)CC1,4.951
6,O=C(CCn1cnnc1)N1CCCC(c2ncc[nH]2)C1 (stereo not given),-20.34
7,N#Cc1ccc(C(=O)N2CCn3c(Cn4cccn4)cnc3C2)cc1.O=C(O)C(F)(F)F,-19.27
8,COc1ccc(C)cc1C(=O)N1CCCC(n2cncn2)C1 (stereo not given),125.6
9,Cc1ccc(C)c(CSc2nnc([C@@H](N)C(C)C)o2)c1.Cl,118.1
10,CC(C)CN(C)S(=O)(=O)c1ccc(Cl)cc1C#N,-10.78
11,O=S1(=O)CCC(n2nc(Cc3cccs3)nc2-c2cnccn2)C1 (stereo not given),-137.3
12,CC(=O)N1CCC(N2CCN3C(=O)N(c4ccccc4)C[C@H]3C2)CC1,-6.558
13,COc1c(C2CCCN2CC(=O)Nc2nc(C)cs2)c(C)nn1C (stereo not given),-2.535
14,CCc1cnc(CCNS(C)(=O)=O)s1,96.32
15,CSc1ccccc1CC1CCCS(=O)(=O)C1 (stereo not given),-14.28
16,COc1ccc(Cl)cc1NC(=O)CCNc1ccc(C#N)cn1,-1.327
17,CN1CCN(Cc2cccc(NCc3cc[nH]n3)c2)CC1,-14.54
18,CCN(C)C(=O)c1cccc(S(=O)(=O)NCCc2nc(C)cc(=O)[nH]2)c1,-0.1797
19,Cc1cc(C)c(C(=O)N(CCO)Cc2ccccc2F)c(=O)[nH]1,-8.709
20,CCc1noc(C(C)N2CCN(CC(=O)N3CCOCC3)CC2)n1 (stereo not given),97.96
21,CN(C(=O)CCc1ccncc1)C1CCCN(CCc2ccccc2)C1 (stereo not given),-4.229
22,Cc1nn2c(-c3cnn(C)c3)nnc2s1,91.48

row,Structure (SMILES),Percent Effect [%]
1,CCc1csc(C2CCCN(C(=O)c3ccc4c(c3)OCO4)C2)n1 (stereo not given),-10.1
2,Fc1cccnc1OC[C@@]12CCO[C@@H]1CCN(CC1CCOCC1)C2.O=C(O)C(F)(F)F.O=C(O)C(F)(F)F,11.98
3,CC(C)Cc1cc(NC(=O)c2ccccn2)n(C)n1,95.28
4,Cc1cc(C(=O)N2CCc3c(nc(-c4ccncc4)[nH]c3=O)C2)no1,-7.817
5,Cc1n[nH]c(C)c1-c1cc(-c2cccc(O)c2)nc(N)c1C#N,88.86
6,CN(C)C(=O)[C@@H]1CCO[C@@H]2CCN(Cc3ccc4c(c3)OCO4)C[C@@H]21.O=C(O)C(F)(F)F,-16.18
7,CN1CC2(CCCN(CCOCc3ccccc3)C2)OC1=O (stereo not given),96.52
8,CN(CCOc1ccc(F)cc1)S(=O)(=O)N1CCOCC1,-1.618
9,O=C(c1ccc2ccccc2c1)C1CCCN(C(=O)Cn2cnnn2)C1 (stereo not given),-17.21
10,O=C(CSc1ncccn1)N1C[C@H]2CC[C@@H]1CN(Cc1ccncc1)C2,-5.142
11,Cc1cccc(OCCCNC(=O)Cn2ccc(C)cc2=O)c1,90.13
12,COc1ccc(-c2nnc([C@H]3CCN(C4CCC4)C3)o2)cc1,-7.791
13,Cc1cc(F)c(S(=O)(=O)NCc2ccnc(N(C)C)n2)cc1F,-5.146
14,CCC(C)NC(=O)CS(=O)(=O)Cc1cc(Cl)ccc1OC (stereo not given),28.04
15,COCCNC(=O)c1cc(OC)ccc1Br,8.343
16,NC(=O)C1CN(C(=O)Nc2ccccc2SC(F)(F)F)CCO1 (stereo not given),-3.203
17,CCCN(CC1COc2ccccc2O1)C(=O)c1ncoc1CC (stereo not given),-65.56
18,CCC(CC)NC(=O)c1cccnc1-n1cccn1,10.93
19,Cc1cc(CN[C@@H](Cc2ccccc2)C(N)=O)c(C)s1,-7.626
20,CS(=O)(=O)CCCNC(=O)Nc1sc2ccccc2c1Cl,-10.11
21,CC(C)n1cc2cc(NC(=O)CCS(C)(=O)=O)ccc2n1,-1.641
22,Cc1cc(C(C)C(=O)N2CCCN(Cc3cscn3)CC2)c(C)o1 (stereo not given),-21.53

row,Structure (SMILES),Percent Effect [%]
1,Cn1ccnc1CN1C[C@@H](F)[C@@H](OCc2nc3cnccc3[nH]2)C1,4.118
2,c1ccc(NCc2cn3c(n2)CN(Cc2ccoc2)CC3)nc1,6.648
3,O=C(c1ccc(=O)[nH]c1)N1C[C@@H]2CC[C@H](C1)N(Cc1ccccc1)C2,87.59
4,O=C(Nc1cc(Cl)ccn1)c1nc(N2CCCC2)ncc1Cl,-15.57
5,CC(=O)Nc1nc(CN2CCOC(Cn3cncn3)C2)cs1 (stereo not given),64.84
6,O=c1c2ccc(Cl)cc2ncn1CCCN1CCCCC1CO (stereo not given),62.54
7,CCOc1ccc(C(=O)CCC(=O)NCCc2nncn2CC)cc1C,-15.05
8,O=C(NCCNc1ccc(C(F)(F)F)cn1)c1ccc(Cl)cc1F,105.2
9,C[C@@H]1CN(c2nc(N)nc3c2CCC3)C[C@]1(C)O,-4.313
10,O=C(c1cccnc1)N1CCOCC2(CCN(c3ncccn3)C2)C1 (stereo not given),104.1
11,CS(=O)(=O)N[C@@H]1CN(Cc2ccccc2)C[C@H]1O,118.1
12,COC(=O)N1CCCC(NC(=O)NCc2csc(C)n2)C1 (stereo not given),-0.338
13,O=C1CSc2ccc(C(=O)N3CCCC(n4ccnc4)C3)cc2N1 (stereo not given),1.64
14,CN(C(=O)c1ccccc1F)[C@@H]1CC[C@@H](O)[C@@H]1O,107.7
15,CCN(Cc1ccc2c(c1)OCO2)C(=O)CCc1c(C)nc(C)[nH]c1=O,-8.876
16,O=C(c1ccc(-n2ccnc2)nn1)N1CCCC1CCc1ccccc1 (stereo not given),7.406
17,COC(=O)CN(C)C1CCc2ccccc21 (stereo not given),-6.999
18,CC(NCc1cccnc1)c1cc2c(cc1Br)OCCO2 (stereo not given),-3.161
19,CC(C)=CCN1C[C@H]2CC[C@@H]1CN(C(=O)c1ccc3[nH]cnc3c1)C2,1.607
20,CC(C)c1nnc2ccc(N3CCC(C(N)=O)CC3)nn12,13.6
21,CCn1ncnc1CN1CCC(CNC(=O)c2ccccc2C#N)C1 (stereo not given),115.7
22,CO[C@H]1CC[C@H]2[C@H]1OCCN2C(=O)c1nn(C)c2ccccc12,119
